Data as given in PubChem BioAssay.
Unmarked numbers belong to inactive results. How the calls were made is not given here.

Test system: Aerobactin synthetase IucA (Klebsiella pneumoniae, hypervirulent)
Experiment: IucA enzyme inhibition, biochemical, LOPAC library, absorbance readout (AID 1346212);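 further: 100% = no compound wells and 0% = no enzyme wells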
Details: IucA enzyme assay, absorbance (OD) readout; stronger effect = lower value;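 tested at 8 µM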

**Q.** With `O=c1ccn([C@@H]2O[C@H](COP(=O)(O)OP(=O)(O)O)[C@@H](O)[C@H]2O)c(=O)[nH]1` as the compound, how does the remaining activity read?
**A.** 106%

**Q.** `CN(C)C(N)=NCCC[C@H](N)C(=O)O` was tested. Which remaining activity did it give?
**A.** 97.3%

**Q.** Which remaining activity does the source give for `CC#C[C@]1(O)CC[C@H]2[C@@H]3CCC4=CC(=O)CCC4=C3[C@@H](c3ccc(N(C)C)cc3)C[C@@]21C` here?
**A.** 111%

**Q.** Which remaining activity does the source give for `NCCC1CCCC(CCN)N1` (stereo not given) here?
**A.** 115%

**Q.** With `C[C@H](O)C(=O)C1=Nc2c(nc(N)[nH]c2=O)NC1` as the compound, how does the remaining activity read?
**A.** 109%

**Q.** With `COc1cc([C@@H]2c3cc4c(cc3[C@@H](O[C@@H]3O[C@@H]5CO[C@@H](C)O[C@H]5[C@H](O)[C@H]3O)[C@H]3COC(=O)[C@H]23)OCO4)cc(OC)c1O` as the compound, how does the remaining activity read?
**A.** 127%

**Q.** Which remaining activity does the source give for `CNC(=O)c1cc2c(cn1)[nH]c1ccccc12` here?
**A.** 97.3%

**Q.** Which remaining activity does the source give for `N#CC(C#N)=C(N)/C(C#N)=C/c1ccc(O)cc1` here?
**A.** 117%

**Q.** How did the remaining activity turn out when `CNC1(C)C2CCC(C2)C1(C)C` (stereo not given) was run?
**A.** 96.4%

**Q.** How did the remaining activity turn out when `Ic1ccc(N2CCN(Cc3c[nH]c4ncccc34)CC2)cc1` was run?
**A.** 115%

**Q.** `CCc1c(C)[nH]c2c1C(=O)C(CN1CCOCC1)CC2` (stereo not given) was tested. Which remaining activity did it give?
**A.** 121%

**Q.** Which remaining activity does the source give for `Cc1oncc1C(=O)Nc1ccc(C(F)(F)F)cc1` here?
**A.** 110%

**Q.** `O=C1O/C(=C/Br)CCC1c1cccc2ccccc12` (stereo not given) was tested. Which remaining activity did it give?
**A.** 112%

**Q.** For `Nc1nc(N)c2nc(CNc3ccc(C(=O)N[C@@H](CCC(=O)O)C(=O)O)cc3)cnc2n1`, which remaining activity is on record?
**A.** 112%

**Q.** For `NS(=O)(=O)C#Cc1ccccc1`, which remaining activity is on record?
**A.** 118%

**Q.** With `CC(C)(CO)Cc1cc(C(C)(C)C)c(O)c(C(C)(C)C)c1` as the compound, how does the remaining activity read?
**A.** 109%

**Q.** With `COc1ccccc1N1CCN(CCCNc2c(C)c(=O)n(C)c(=O)n2C)CC1` as the compound, how does the remaining activity read?
**A.** 96.4%

**Q.** Which remaining activity does the source give for `NC(N)=Nc1nc(CSCC/C(N)=N/S(N)(=O)=O)cs1` here?
**A.** 102%

**Q.** With `CCN(c1nc(N)c(C(=O)N=C(N)N)nc1Cl)C(C)C` as the compound, how does the remaining activity read?
**A.** 109%

**Q.** With `COc1ccccc1CNCCCCCCNCCCCCCCCNCCCCCCNCc1ccccc1OC` as the compound, how does the remaining activity read?
**A.** 91.3%

**Q.** How did the remaining activity turn out when `O=c1c2ccccc2[nH]c(=S)n1CCN1CCC(=C(c2ccc(F)cc2)c2ccc(F)cc2)CC1` was run?
**A.** 119%

**Q.** `C#CCN1C(C)=C(C(=O)OC)C(c2cccc([N+](=O)[O-])c2)C(C(=O)OCC)=C1C` (stereo not given) was tested. Which remaining activity did it give?
**A.** 112%

**Q.** How did the remaining activity turn out when `COc1cc(CNC(=O)CCCCCCC(C)C)ccc1O` was run?
**A.** 96.1%

**Q.** For `Fc1ccc(C(OCCCc2cnc[nH]2)c2ccc(F)cc2)cc1`, which remaining activity is on record?
**A.** 111%

**Q.** How did the remaining activity turn out when `O=C(N[C@@H](Cc1ccccc1)C(=O)CCl)OCc1ccccc1` was run?
**A.** 111%

**Q.** For `CCCNC[C@H](O)COc1ccccc1C(=O)CCc1ccccc1`, which remaining activity is on record?
**A.** 91.3%

**Q.** With `CSc1ccc(C(=O)c2[nH]c(=O)[nH]c2C)cc1` as the compound, how does the remaining activity read?
**A.** 118%

**Q.** For `CCCc1c(OCCCOc2ccc(OCC(=O)O)cc2)ccc(C(C)=O)c1O`, which remaining activity is on record?
**A.** 101%

**Q.** With `O=C(c1cc(O)c(O)c([N+](=O)[O-])c1)c1ccccc1F` as the compound, how does the remaining activity read?
**A.** 104%

**Q.** `N=C(N)SCCc1cnc[nH]1` was tested. Which remaining activity did it give?
**A.** 122%

**Q.** With `CCCCCCCC/C=C\CCCCCCCC(=O)NCCO` as the compound, how does the remaining activity read?
**A.** 98.7%

**Q.** Which remaining activity does the source give for `NC(N)=N[C@@H](CCC(=O)O)C(=O)O` here?
**A.** 115%

**Q.** `Nc1nnc(-c2cccc(Cl)c2Cl)c(N)n1` was tested. Which remaining activity did it give?
**A.** 114%

**Q.** With `Nc1ncnc2c1ncn2C1CCCC1` as the compound, how does the remaining activity read?
**A.** 120%

**Q.** How did the remaining activity turn out when `CC(=O)O[C@]1(C(C)=O)CC[C@H]2[C@@H]3C=C(Cl)C4=CC(=O)[C@@H]5C[C@@H]5[C@]4(C)[C@H]3CC[C@@]21C` was run?
**A.** 95.7%

**Q.** For `O=C(Nc1nc2ccccc2n1CCN1CCOCC1)c1cccc([N+](=O)[O-])c1`, which remaining activity is on record?
**A.** 120%

**Q.** How did the remaining activity turn out when `CN1CCc2ccccc2Cc2[nH]c3ccccc3c2CC1` was run?
**A.** 107%

**Q.** How did the remaining activity turn out when `CN1CCc2cc(O)c(O)cc2C(c2ccccc2)C1` (stereo not given) was run?
**A.** 105%

**Q.** How did the remaining activity turn out when `CC(C)CN(C)c1nc(N)c(C(=O)N=C(N)N)nc1Cl` was run?
**A.** 114%

**Q.** How did the remaining activity turn out when `CN(C)CC/C=C1\c2ccccc2COc2ccccc21` was run?
**A.** 121%
